# Test results taken from PubChem BioAssay (NCATS).
# Values without a mark were called inactive. Results filed as inconclusive are left out. The list shows a part of the results. Activity calls are given as the source filed them. Unless noted, calls follow the shape of the dose curve; as a rule, active = well fitted curve in either direction with a large enough effect (not every such curve was filed as active); inconclusive = small, poorly fitted or top-dose-only effect, or another doubt; inactive = flat fitted curve, though single readings scatter.
# What was measured:
# [1] = target: Lysosomal acid glucosylceramidase (Homo sapiens) (UniProt P04062); experiment: Glucocerebrosidase-p2 (AID 348; in the data active = potency below about 10 µM; also: potency is read from the fitted curve at half-maximal effect); settings: purified GBA, blue fluorogenic substrate, 40 min
# In short: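 Normal human glucocerebrosidase (0.2 nM) with blue fluorogenic substrate (80 uM final) in citrate/phosphate pH 5.9 with 10mM sodium taurocholate, 0.01% tween-20; 40 min RT, NaOH/glycine stop; fluorescence Ex 365/Em 440; AC50 from a titration from 0.6 nM upwards.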
# [2] = AP1 Signaling Pathway (AID 357); settings: ME-180 AP-1-bla reporter, EGF-induced, beta-lactamase ratio, 5 h;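 also: ME-180 reporter cells stimulated with EGF at its EC50 level; % is scaled to controls: 0 for no effect and ±100 for the full control effect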
# In short: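 Titration-series screen for positive or negative modulators of EC50 EGF-induced signaling in ME-180 cells carrying an AP-1-driven beta-lactamase reporter. After 5 hours at 37 degrees Celsius, CCF4 460nm/530nm emission ratio gave %Activity; AC50 values derived.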
# [3] = target: Cytochrome P450 1A2 (Homo sapiens) (UniProt P05177); experiment: p450-cyp1a2 (AID 410; calls by dose curve; also: potency is read from the fitted curve at half-maximal effect;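 as to activity change, negative = inhibition: -100% = full effect of reference inhibitor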)
# In short: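 O-Demethylation of luciferin 6' methyl ether by human CYP1A2 is monitored as luciferase luminescence. Substrate sits at Km (100uM); enzyme is 20nM. Values are scaled to 57 uM furafylline as maximal inhibition.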
# [4] = NFAT Signaling Pathway (AID 444); settings: Jurkat NFAT-bla M1, carbachol, beta-lactamase ratio, 5 h;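 also: carbachol stimulus at about its EC50 of 1 µM final; % is scaled to controls: 0 for no effect and ±100 for the full control effect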
# In short: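 Jurkat cells with NFAT-driven β-lactamase reporter and co-expressed M1 receptor, stimulated with carbachol (final 1 uM, ~EC50), compound titration, 5 h at 37 °C. CCF4 loaded 1 h at RT; 460/530 nm ratio gave %activity and AC50.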
# [5] = Stat Signaling Pathway (AID 446); settings: ME-180 (cervical carcinoma) SIE beta-lactamase reporter, IL-6 stimulated, 5 h;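 also: ME-180 cervical cancer cells given 40 pM IL-6 alongside compound; SIE-controlled beta-lactamase reporter measured as 460/530 nm FRET emission ratio; % is scaled to controls: 0 for no effect and ±100 for the full control effect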
# In short: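 Compound effects on IL-6-induced STAT reporter activity were measured in ME-180 cells. After overnight culture, cells were co-treated with 40 pM IL-6 for 5 hrs before beta-lactamase substrate loading at room temperature.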
# [6] = target: 3',5'-cyclic-AMP phosphodiesterase 4B (Homo sapiens) (UniProt Q07343); experiment: qHTS Assay for Inhibitors of PDE-IV (AID 607; active = well fitted activation curve with a large enough effect in the main read-out, with a control signal flat, not every such curve was filed as active; also: % of control where 0% means no effect)
# In short: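 ACTOne HEK293 cells carry a modified cAMP-gated CNG channel and express endogenous PDE4; plated 1000 cells/well, compounds up to 22.9 uM final. Membrane-potential dye fluorescence (ex 535/em 590) was read; parental cells received 10 uM forskolin + 100 uM RO 20-1724.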
# [7] = qHTS profiling for inhibitors of Plasmodium falciparum proliferation (AID 504749; active = well fitted inhibition curve with a large enough effect; also: potency is read from the fitted curve at half-maximal effect;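 as to activity, negative = inhibition: 0% = DMSO vehicle and full inhibition = artemisinin control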; as to all read-outs here: nearly all actives have a fitted effect of over 60% in size); settings: P. falciparum in erythrocytes, SYBR Green DNA, 72 h; for activity, negative = inhibition: at 28.7 µM (top of the series)
# In short: (§1)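 Each compound contacts P. falciparum-infected red blood cells for 72 h at 37 C; lysis buffer (Tris, EDTA, saponin, Triton X, SYBR Green I) is added and fluorescence measured next morning; values normalized to controls.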
# AS120 = experiment: as above; settings: P. falciparum in erythrocytes, SYBR Green DNA, 72 h; series mostly up to 28.7 µM
# In short: as §1
# CP203 = experiment: as above; settings: P. falciparum in erythrocytes, SYBR Green DNA, 72 h; series mostly up to 28.7 µM
# In short: as §1
# DFO2036 = experiment: as above; settings: P. falciparum in erythrocytes, SYBR Green DNA, 72 h; series mostly up to 28.7 µM
# In short: as §1
# W2 = experiment: as above; settings: P. falciparum in erythrocytes, SYBR Green DNA, 72 h; series mostly up to 28.7 µM
# In short: as §1
# [8] = target: Fructose-bisphosphate aldolase A (Oryctolagus cuniculus) (UniProt P00883); experiment: qHTS Assay for Inhibitors of Fructose-1,6-bisphosphate Aldolase from Giardia Lamblia: Rabbit FBPA Selectivity (AID 2794; active = well fitted inhibition curve with a large enough effect; also: % is scaled to controls: 0 for no effect and ±100 for the full control effect; nearly all actives have a fitted effect of over 60% in size)
# In short: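 Each compound, dosed at up to 57.5 uM final, was first mixed with coupling enzyme reagent for 10 min. Aldolase substrate and the AmpLite Red coupling system then ran 20 min at RT before a single fluorescence read.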
# [9] = at 7.69 µM (top of the series) unless noted
# 3',5'-cyclic-AMP phosphodiesterase 4B (Homo sapiens), sequence (Q07343 whole entry, looked up): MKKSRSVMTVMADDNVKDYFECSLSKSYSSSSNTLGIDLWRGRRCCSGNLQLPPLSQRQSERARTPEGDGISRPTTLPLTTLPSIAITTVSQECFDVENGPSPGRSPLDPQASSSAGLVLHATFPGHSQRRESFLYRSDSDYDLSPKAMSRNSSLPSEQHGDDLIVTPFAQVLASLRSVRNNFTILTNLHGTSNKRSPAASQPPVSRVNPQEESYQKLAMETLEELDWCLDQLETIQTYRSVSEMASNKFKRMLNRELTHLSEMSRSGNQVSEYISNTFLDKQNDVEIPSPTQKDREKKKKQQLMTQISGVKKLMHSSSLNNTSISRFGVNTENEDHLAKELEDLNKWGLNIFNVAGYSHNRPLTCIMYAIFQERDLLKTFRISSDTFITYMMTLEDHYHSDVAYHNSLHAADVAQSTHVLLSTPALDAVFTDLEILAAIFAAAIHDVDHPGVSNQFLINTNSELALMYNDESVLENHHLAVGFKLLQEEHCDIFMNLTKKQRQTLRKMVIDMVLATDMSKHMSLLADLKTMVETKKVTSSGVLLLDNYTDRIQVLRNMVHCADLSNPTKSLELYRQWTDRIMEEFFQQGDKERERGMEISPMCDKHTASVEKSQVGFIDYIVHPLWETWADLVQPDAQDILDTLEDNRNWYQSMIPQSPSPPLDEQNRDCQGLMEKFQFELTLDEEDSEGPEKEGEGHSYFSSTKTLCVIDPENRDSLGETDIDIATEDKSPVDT
# Lysosomal acid glucosylceramidase (Homo sapiens), sequence (P04062 whole entry, looked up): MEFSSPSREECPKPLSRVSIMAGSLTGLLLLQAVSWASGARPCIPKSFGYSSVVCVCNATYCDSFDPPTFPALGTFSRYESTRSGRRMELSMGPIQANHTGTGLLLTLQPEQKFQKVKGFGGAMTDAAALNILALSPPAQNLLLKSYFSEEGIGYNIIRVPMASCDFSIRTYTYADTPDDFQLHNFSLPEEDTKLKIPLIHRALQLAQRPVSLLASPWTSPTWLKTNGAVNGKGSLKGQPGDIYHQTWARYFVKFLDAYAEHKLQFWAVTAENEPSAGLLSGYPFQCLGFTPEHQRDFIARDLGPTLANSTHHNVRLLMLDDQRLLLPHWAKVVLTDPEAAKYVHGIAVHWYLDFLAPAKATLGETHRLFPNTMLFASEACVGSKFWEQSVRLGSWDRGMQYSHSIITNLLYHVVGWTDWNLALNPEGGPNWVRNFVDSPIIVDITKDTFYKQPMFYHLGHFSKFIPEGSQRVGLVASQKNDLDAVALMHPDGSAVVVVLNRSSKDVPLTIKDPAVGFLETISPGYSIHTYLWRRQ
# Cytochrome P450 1A2 (Homo sapiens), sequence (P05177 whole entry, looked up): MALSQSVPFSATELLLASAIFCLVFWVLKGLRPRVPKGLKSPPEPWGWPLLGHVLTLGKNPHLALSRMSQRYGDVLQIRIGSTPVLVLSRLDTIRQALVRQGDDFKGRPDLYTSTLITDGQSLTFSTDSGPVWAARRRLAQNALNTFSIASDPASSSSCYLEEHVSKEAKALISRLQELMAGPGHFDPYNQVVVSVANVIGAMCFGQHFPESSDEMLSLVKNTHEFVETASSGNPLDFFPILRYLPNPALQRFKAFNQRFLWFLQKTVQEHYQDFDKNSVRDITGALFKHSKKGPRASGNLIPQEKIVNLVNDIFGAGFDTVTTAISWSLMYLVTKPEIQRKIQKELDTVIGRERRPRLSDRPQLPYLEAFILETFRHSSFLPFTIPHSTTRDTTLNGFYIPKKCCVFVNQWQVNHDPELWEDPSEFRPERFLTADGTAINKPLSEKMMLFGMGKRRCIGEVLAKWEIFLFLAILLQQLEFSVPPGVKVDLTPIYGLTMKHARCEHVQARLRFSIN
# Fructose-bisphosphate aldolase A (Oryctolagus cuniculus), sequence (P00883 whole entry, looked up): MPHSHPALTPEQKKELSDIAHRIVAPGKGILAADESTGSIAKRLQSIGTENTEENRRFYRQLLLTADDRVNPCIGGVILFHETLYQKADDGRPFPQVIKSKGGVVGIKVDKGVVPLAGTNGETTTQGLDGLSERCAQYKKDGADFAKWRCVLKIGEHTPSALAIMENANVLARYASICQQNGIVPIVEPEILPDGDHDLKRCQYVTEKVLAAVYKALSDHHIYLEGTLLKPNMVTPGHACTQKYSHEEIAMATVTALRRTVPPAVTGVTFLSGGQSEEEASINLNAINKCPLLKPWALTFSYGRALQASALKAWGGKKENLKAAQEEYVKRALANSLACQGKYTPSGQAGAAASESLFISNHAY
smiles,measurement,setting,value
CC(C)(C)NC[C@@H](O)c1ccc(O)c(CO)n1,Potency,[1],> 11.4 µM
same,"activity change, negative = inhibition",[2]; [9],-2.07%
same,"activity change, negative = inhibition",[3],10.1% [at 2.29 µM]
same,"activity change, negative = inhibition",[4]; [9],10.1%
same,"activity, negative = inhibition",[5]; [9],19.4%
same,Potency,[6],inactive
same,"activity, negative = inhibition",[7]; parasite line A,8.88%
same,"activity, negative = inhibition",[7]; parasite line B,0.372%
same,Potency,AS120,inactive
same,Potency,CP203,inactive
same,Potency,DFO2036,inactive
same,Potency,W2,inactive
COc1cccc(Cn2c(=O)c(C)nc3cnc(Oc4cccc(Cl)c4)nc32)c1,Potency,[1],> 11.4 µM
same,"activity change, negative = inhibition",[2]; [9],-22.3%
same,Potency,[3],25.1 µM (active)
same,"activity change, negative = inhibition",[4]; [9],-7.01%
same,"activity, negative = inhibition",[5]; [9],-2.38%
O=[N+]([O-])c1ccccc1N=Nc1c(O)[nH]c2ccc(S(=O)(=O)O)cc12,Potency,[1],> 11.4 µM
same,"activity change, negative = inhibition",[2]; [9],-1.77%
same,Potency,[3],1 µM (active)
same,"activity change, negative = inhibition",[4]; [9],11%
same,"activity, negative = inhibition",[5]; [9],-1.49%
same,Potency,[6],inactive
O=C(O)c1ccc(NS(=O)(=O)Cc2ccccc2)cc1,Potency,[1],> 11.4 µM
same,"activity change, negative = inhibition",[2]; [9],6.38%
same,Potency,[3],inactive
same,"activity change, negative = inhibition",[4]; [9],-0.542%
same,"activity, negative = inhibition",[5]; [9],-0.621%
same,Potency,[6],inactive
O=C(O)c1ccc(C(=O)c2ccccc2C(=O)O)cc1C(=O)O,Potency,[1],> 11.4 µM
same,"activity change, negative = inhibition",[2]; [9],-15.3%
same,Potency,[3],inactive
same,"activity change, negative = inhibition",[4]; [9],20.9%
same,"activity, negative = inhibition",[5]; [9],-1.86%
same,Potency,[6],inactive
Clc1cccc(CN2COc3c(cc(Cl)c4cccnc34)C2)c1,outcome,[8],inactive
CC(C)c1ccc(/C=C2\C=C(c3ccc4ccccc4c3)OC2=O)cc1,Potency,[1],> 11.4 µM
same,"activity change, negative = inhibition",[2]; [9],-7.05%
same,"activity change, negative = inhibition",[3],-24.7% [at 2.29 µM]
same,"activity change, negative = inhibition",[4]; [9],-17%
same,"activity, negative = inhibition",[5]; [9],4.97%
same,Potency,[6],inactive
Cc1ccc(C(=O)Nc2nnc(C3=COCCO3)o2)cc1C,outcome,[8],inactive
COc1ccc(CNc2ncnc3ccc(-c4ccccc4C#N)cc23)c(OC)c1,Potency,[1],> 11.4 µM
same,"activity change, negative = inhibition",[2]; [9],13.2%
same,Potency,[3],6.31 µM (active)
same,"activity change, negative = inhibition",[4]; [9],8.27%
same,"activity, negative = inhibition",[5]; [9],-15%
Cc1cc(C)nc(N/N=C/c2ccc([N+](=O)[O-])o2)n1,outcome,[8],inactive
CN(C)[C@H]1C(=O)C(C(=O)NCN2CCCC2)=C(O)[C@]2(O)C(=O)C3=C(O)c4c(O)cccc4[C@](C)(O)[C@H]3C[C@H]12,Potency,[1],> 11.4 µM
same,"activity change, negative = inhibition",[2]; [9],-4.67%
same,Potency,[3],inactive
same,"activity change, negative = inhibition",[4]; [9],6.5%
same,"activity, negative = inhibition",[5]; [9],-11.7%
same,Potency,[6],inactive
same,"activity, negative = inhibition",[7]; parasite line A,9.1%
same,"activity, negative = inhibition",[7]; parasite line B,1.72%
same,Potency,AS120,inactive
same,Potency,CP203,inactive
same,Potency,DFO2036,inactive
same,Potency,W2,inactive
CSc1n[nH]c(=S)n1N,outcome,[8],inactive
Cc1nc2cnc(OCc3ccccc3)nc2n(Cc2ccc(F)cc2)c1=O,Potency,[1],> 11.4 µM
same,"activity change, negative = inhibition",[2]; [9],-22.4%
same,Potency,[3],7.94 µM (active)
same,"activity change, negative = inhibition",[4]; [9],-22.3%
same,"activity, negative = inhibition",[5]; [9],-3.29%
CN(N=O)c1ccc(/C=C\c2ccnc3ccccc23)cc1,Potency,[1],> 11.4 µM
same,"activity change, negative = inhibition",[2]; [9],-0.154%
same,Potency,[3],0.158 µM (active)
same,"activity change, negative = inhibition",[4]; [9],7.28%
same,"activity, negative = inhibition",[5]; [9],-0.754%
CN(C)CCCn1c2ccccc2c2cnccc21,Potency,[1],> 11.4 µM
same,"activity change, negative = inhibition",[2]; [9],1.6%
same,"activity change, negative = inhibition",[3],-20% [at 2.29 µM]
same,"activity change, negative = inhibition",[4]; [9],2.32%
same,"activity, negative = inhibition",[5]; [9],13.9%
same,Potency,[6],inactive
O=C(CN1CCN(Cc2ccccc2)CC1)Nc1ccc(F)c(F)c1,outcome,[8],inactive
Cc1cn([C@H]2C[C@H](N=[N+]=[N-])[C@H](CO)O2)c(=O)[nH]c1=O,Potency,[1],> 11.4 µM
same,"activity change, negative = inhibition",[2]; at 7.69 µM (top of the series),11.1%
same,"activity change, negative = inhibition",[2]; at 38 µM (top of the series),1.21%
same,"activity change, negative = inhibition",[4]; at 7.69 µM (top of the series),5.39%
same,"activity change, negative = inhibition",[4]; at 38 µM (top of the series),-4.43%
same,"activity, negative = inhibition",[5]; at 7.69 µM (top of the series),-1.74%
same,"activity, negative = inhibition",[5]; at 38 µM (top of the series),22.1%
same,Potency,[6],inactive
same,"activity, negative = inhibition",[7]; parasite line A,7.02%
same,"activity, negative = inhibition",[7]; parasite line B,2.08%
same,Potency,AS120,inactive
same,Potency,CP203,inactive
same,Potency,DFO2036,inactive
same,Potency,W2,inactive
Oc1ccc2ccccc2c1N=Nc1nccs1,outcome,[8],inactive
CCc1ccc2c(c1)C1(NN=C(c3ccccc3)S1)C(=O)N2 (stereo not given),outcome,[8],inactive
OCCCN=C1CCCCC1,Potency,[1],> 11.4 µM
same,"activity change, negative = inhibition",[2]; [9],14.4%
same,Potency,[3],inactive
same,"activity change, negative = inhibition",[4]; [9],7.24%
same,"activity, negative = inhibition",[5]; [9],-19.6%
same,Potency,[6],inactive
NC(Cc1ccccc1)=NCC(=O)O,Potency,[1],> 11.4 µM
same,"activity change, negative = inhibition",[2]; [9],2%
same,Potency,[3],inactive
same,"activity change, negative = inhibition",[4]; [9],-0.213%
same,"activity, negative = inhibition",[5]; [9],-4.46%
same,Potency,[6],inactive
O=C(O)c1ccc(Nc2ccnc3cc(Cl)ccc23)cc1O,Potency,[1],> 11.4 µM
same,"activity change, negative = inhibition",[2]; [9],-7.31%
same,Potency,[3],3.98 µM (active)
same,"activity change, negative = inhibition",[4]; [9],11.5%
same,"activity, negative = inhibition",[5]; [9],-9.48%
same,Potency,[6],inactive
CS[C@@H](CC(=O)O)C(=O)O,Potency,[1],> 11.4 µM
same,"activity change, negative = inhibition",[2]; [9],2.29%
same,Potency,[3],inactive
same,"activity change, negative = inhibition",[4]; [9],3.57%
same,"activity, negative = inhibition",[5]; [9],2.44%
same,Potency,[6],inactive
COc1ccc(CN2CCN(Cc3ccc(OC)c(OC)c3OC)CC2)cc1,outcome,[8],inactive
O=C(O)[C@@H](S)[C@H](S)C(=O)O,Potency,[1],> 11.4 µM
same,"activity change, negative = inhibition",[2]; [9],8.2%
same,Potency,[3],inactive
same,"activity change, negative = inhibition",[4]; [9],-7.29%
same,"activity, negative = inhibition",[5]; [9],1.47%
same,Potency,[6],inactive
same,Potency,[7]; parasite line A,10 µM (active)
same,Potency,[7]; parasite line B,7.08 µM (active)
same,Potency,AS120,5.62 µM (active)
same,Potency,CP203,10.7 µM (active)
same,Potency,DFO2036,8.91 µM (active)
same,Potency,W2,3.38 µM (active)
O=[N+]([O-])c1ccc2ncccc2c1CCc1c([N+](=O)[O-])ccc2ncccc12,Potency,[1],> 11.4 µM
same,"activity change, negative = inhibition",[2]; [9],1.48%
same,Potency,[3],3.16 µM (active)
same,"activity change, negative = inhibition",[4]; [9],17.8%
same,"activity, negative = inhibition",[5]; [9],5.88%
same,Potency,[6],inactive
C[C@]12CC[C@H]3c4ccc(O)cc4CC[C@@H]3[C@H]1CC[C@@H]2OC(=O)CCC1CCCC1,Potency,[1],> 11.4 µM
same,"activity change, negative = inhibition",[2]; [9],-8.48%
same,Potency,[3],inactive
same,"activity change, negative = inhibition",[4]; [9],-0.474%
same,"activity, negative = inhibition",[5]; [9],1.67%
same,Potency,[6],inactive
same,"activity, negative = inhibition",[7]; parasite line A,5.91%
same,"activity, negative = inhibition",[7]; parasite line B,2.07%
same,Potency,AS120,inactive
same,Potency,CP203,inactive
same,Potency,DFO2036,inactive
same,Potency,W2,9.53 µM (active)
